Reference: the supplement of paper PMC10981050
Values joined by “and” are separate entries in the source; they are usually repeats but may differ in a detail not shown here. Identical values can stand only once.

What was measured:
Experiment in all cases: cell viability relative to vehicle control; higher = less cytotoxic
Conditions in all cases: 10 µM
K562 = tested on: K562
Procedure, shortened: (§1)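 Four leukaemia lines, as CRISPR-edited mutant clones and isogenic wild-type clones, were tested against Selleck bioactive, kinase and epigenetic probe libraries after removal of identity-inconsistent compounds. Cells were exposed to a single 10 µM dose for 48 h, and CellTiter-Glo luminescence was then read. Viability was calculated relative to the on-plate vehicle control.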

MARIMO = tested on: MARIMO
Procedure, shortened: as §1

MOLM14 = tested on: MOLM14
Procedure, shortened: as §1

OCI-AML2 = tested on: OCI-AML2
Procedure, shortened: as §1

| Structure (SMILES) | cell viability (K562; SRSF2 genotype: SRSF2 P95H/wt) | cell viability (K562; SRSF2 genotype: SRSF2 wt/wt) [%] | cell viability (MARIMO; SRSF2 genotype: SRSF2 P95H/wt) [%] | cell viability (MARIMO; SRSF2 genotype: SRSF2 wt/wt) [%] | cell viability (MOLM14; SRSF2 genotype: SRSF2 P95H/wt) [%] | cell viability (MOLM14; SRSF2 genotype: SRSF2 wt/wt) [%] | cell viability (OCI-AML2; SRSF2 genotype: P95H/wt) [%] | cell viability (OCI-AML2; SRSF2 genotype: wt/wt) [%] |
| --- | --- | --- | --- | --- | --- | --- | --- | --- |
| NC(N)=N/N=C/c1c(Cl)cccc1Cl [Guanabenz (WY-8678) Acetate] | 81.4% and 86.5% | 84 | 83.3 | 83.3 | 84.1 | 86.5 | 89.6 | 88.1 |
| CCCCC[C@H](O)CC(=O)CCc1ccc(O)c(OC)c1 [6-Gingerol] | 87.8% and 85.7% | 82.9 | 86.8 | 98.7 | 90.6 | 95.5 | 90.9 | 81.8 |
| Cc1cc(C)c(CNC(=O)c2cc(-c3ccc(CN4CCOCC4)cc3)cc3c2cnn3C2CCCC2)c(=O)[nH]1 | 105% and 117% | 120 | 113 | 111 | 104 | 107 | 111 | 106 |
| CC1(C)O[C@@H]2C[C@H]3[C@@H]4CCC5=CC(=O)C=C[C@]5(C)[C@H]4[C@@H](O)C[C@]3(C)[C@]2(C(=O)CO)O1 [Desonide] | 97.9% and 104% | 102 | 102 | 110 | 106 | 100 | 104 | 121 |
| CC(C)Cc1ccc(C(C)C(=O)O)cc1 (stereo not given) [Ibuprofen (Advil)] | 99.3% and 98.5% | 92.9 | 95.1 | 100 | 100 | 101 | 87.7 | 101 |
| O=C(c1ccc(F)cc1)C1CCN(CCn2c(=O)[nH]c3ccccc3c2=O)CC1 [Ketanserin (Vulketan Gel)] | 98.1% and 104% | 103 | 102 | 106 | 107 | 107 | 105 | 109 |
| C[C@]12CC[C@@H]3c4ccc(O)cc4CC[C@H]3[C@@H]1C[C@@H](O)[C@@H]2O [Estriol] | 104% and 92.3% | 87.9 | 86.4 | 99.5 | 101 | 99.9 | 91 | 101 |
| COC(=O)c1ccc2c(C(=Nc3ccc(N(C)C(=O)CN4CCN(C)CC4)cc3)c3ccccc3)c(O)[nH]c2c1 [Nintedanib (BIBF 1120)] | 1.02% and 0.94% | 2.25 | 39 | 34.4 | 2.6 | 4.94 | 0.94 | 5.1 |
| Cc1ccccc1-c1cc(N2CCN(C)CC2)ncc1N(C)C(=O)C(C)(C)c1cc(C(F)(F)F)cc(C(F)(F)F)c1 [Netupitant] | 90.3% and 95.2% | 94.6 | 104 | 93.8 | 107 | 98.4 | 70.3 | 75.3 |
| CC(C)=CCC[C@](C)(O)[C@H]1CC[C@]2(C)[C@@H]1[C@H](O)C[C@@H]1[C@@]3(C)CC[C@H](O)C(C)(C)[C@@H]3[C@@H](O)C[C@]12C [(20S)-Protopanaxatriol] | 90.2% and 89.5% | 101 | 96.1 | 105 | 106 | 106 | 107 | 101 |
| O=S(=O)(Cl)c1ccc(-c2ccccc2)cc1 [Biphenyl-4-sulfonyl chloride] | 109% and 104% | 107 | 99 | 100 | 108 | 105 | 105 | 113 |
| C[C@@H](c1ccc2nccn2c1)n1nnc2ncc(-c3cnn(C)c3)nc21 [Savolitinib(AZD6094, HMPL-504)] | 94.1% and 97.5% | 104 | 94.3 | 91 | 96.6 | 97.2 | 90.3 | 96.5 |
| COc1cc2ncnc(Nc3ccc(F)c(Cl)c3)c2cc1NC(=O)/C=C/CN1CCCCC1 | 63.7% and 73.8% | 87.8 | 55.2 | 58.2 | 26.9 | 54.4 | 20.2 | 37.2 |
| N#Cc1cc2cc(CN3CCC(Nc4ncnc5sc(CC(F)(F)F)cc45)CC3)ccc2[nH]1 | 3.53% and 2.57% | 19.3 | 44.3 | 51.2 | 22.6 | 23.4 | 0.63 | 21.5 |
| CCOC(=O)Nc1cc(-c2ccc(C)c(NS(C)(=O)=O)c2)nn2c(C)nnc12 [Bromosporine] | 33.4% and 42% | 49.7 | 9.42 | 13.9 | 3.2 | 1.48 | 1.03 | 4.94 |
| CC1(C)CC[C@]2(C(=O)O)CC[C@]3(CO)C(=CC[C@@H]4[C@@]5(C)C[C@H](O)[C@H](O[C@@H]6O[C@H](CO)[C@@H](O)[C@H](O)[C@H]6O)[C@@](C)(C(=O)O)[C@@H]5CC[C@]43C)[C@@H]2C1 [Tenuifolin] | 102% and 96.9% | 105 | 104 | 112 | 99.4 | 108 | 102 | 103 |
| O=c1cc(-c2ccc(O[C@@H]3O[C@H](CO)[C@@H](O)[C@H](O)[C@H]3O)cc2)oc2cc(O)c([C@@H]3O[C@H](CO)[C@@H](O)[C@H](O)[C@H]3O[C@@H]3OC[C@H](O)[C@H](O)[C@H]3O)c(O)c12 [Vaccarin] | 97.3% and 93.7% | 94.2 | 99.2 | 96.3 | 92.3 | 100 | 91.1 | 96 |
| COc1cc2nccc(Oc3ccc(NC(=O)Nc4cc(C)on4)c(Cl)c3)c2cc1OC [Tivozanib (AV-951)] | 11.4% and 16.2% | 21.9 | 56.2 | 61.4 | 11.3 | 10.3 | 26.1 | 29.9 |
| CC(C)NC(=O)C1CCC(n2c(NC(=O)c3ccc(F)cc3)nc3ccc(CN4CCC(C(C)(C)O)CC4)cc32)CC1 (stereo not given) [Belizatinib (TSR-011)] | 59.4% and 65.3% | 56.9 | 41.4 | 45 | 7.89 | 11.3 | 19 | 35.3 |
| CCC(=O)NCC[C@@H]1CCc2ccc3c(c21)CCO3 [Ramelteon] | 105% and 104% | 97.6 | 91.7 | 101 | 107 | 98.8 | 93.7 | 99.4 |

| Structure (SMILES) | cell viability (K562; SRSF2 genotype: SRSF2 P95H/wt) | cell viability (K562; SRSF2 genotype: SRSF2 wt/wt) [%] | cell viability (MARIMO; SRSF2 genotype: SRSF2 P95H/wt) [%] | cell viability (MARIMO; SRSF2 genotype: SRSF2 wt/wt) [%] | cell viability (MOLM14; SRSF2 genotype: SRSF2 P95H/wt) [%] | cell viability (MOLM14; SRSF2 genotype: SRSF2 wt/wt) [%] | cell viability (OCI-AML2; SRSF2 genotype: P95H/wt) [%] | cell viability (OCI-AML2; SRSF2 genotype: wt/wt) [%] |
| --- | --- | --- | --- | --- | --- | --- | --- | --- |
| CCCCCCCCCCC[C@@H](C[C@@H]1OC(=O)[C@H]1CCCCCC)OC(=O)[C@H](CC(C)C)NC=O [Orlistat (Alli, Xenical)] | 75.8% and 85.2% | 76.8 | 41.8 | 64.9 | 75.3 | 73.4 | 49.6 | 86.8 |
| C=C1C2CCC3C2C(C)(C)CCCC13C (single isomer, unassigned; (+)) [(+)-Longifolene] | 105% and 104% | 110 | 96.6 | 107 | 103 | 106 | 103 | 115 |
| NC(=O)N1c2ccccc2CC(=O)c2ccccc21 [Oxcarbazepine] | 89% and 97.3% | 94.8 | 85.3 | 99.1 | 73.4 | 92.3 | 86 | 86.9 |
| COC(=O)N1CCN(Cc2cccc(NC(=O)Nc3ccc(C)nc3)c2F)CC1 | 89.4% and 89.7% | 96.5 | 91.9 | 94.2 | 100 | 99.9 | 88.4 | 87.2 |
| CC1C(=O)OC2C(O)C34C5CC(C(C)(C)C)C36C(OC(=O)C6O)OC4(C(=O)O5)C12O (stereo not given) [Ginkgolide B] | 110% | 114 | 111 | 109 | 107 | 109 | 113 | 105 |
| CC1=C(CC[C@@H](C)CO[C@@H]2O[C@H](CO)[C@@H](O)[C@H](O)[C@H]2O)O[C@H]2C[C@H]3[C@@H]4CC=C5C[C@@H](O[C@@H]6O[C@H](CO)[C@@H](O[C@@H]7O[C@@H](C)[C@H](O)[C@@H](O)[C@H]7O)[C@H](O)[C@H]6O[C@@H]6O[C@@H](C)[C@H](O)[C@@H](O)[C@H]6O)CC[C@]5(C)[C@H]4CC[C@]3(C)[C@@H]12 [Pseudoprotodioscin] | 107% and 104% | 110 | 99.3 | 104 | 96.2 | 101 | 110 | 105 |
| Cc1cc(O)c(C(=O)CCC(C)C)c(=O)o1 [Pogostone] | 104% and 98.3% | 101 | 95.7 | 106 | 96.5 | 99.5 | 95.9 | 99.5 |
| NC(=O)c1nc(F)cnc1O [Favipiravir (T-705)] | 98.6% and 95.8% | 95.8 | 91.7 | 92.5 | 89.8 | 94.8 | 100 | 93.2 |
| C[C@@H]1O[C@@H](OC[C@H]2O[C@@H](Oc3c(-c4ccc(OCCO)c(OCCO)c4)oc4cc(OCCO)cc(O)c4c3=O)[C@H](O)[C@@H](O)[C@@H]2O)[C@H](O)[C@H](O)[C@H]1O [Troxerutin] | 105% and 90.9% | 86.2 | 78.9 | 92.2 | 86.3 | 91.9 | 91.5 | 88 |
| NC(=S)N/N=C/c1ncccc1N [Triapine] | 75.8% and 77.5% | 76.5 | 20.1 | 15.3 | 6.66 | 1.54 | 13.1 | 15.1 |
| COc1cc(N2CCC(N(C)C)CC2)ccc1Nc1ncc(Cl)c(Nc2ccccc2P(C)(C)=O)n1 | 41.2% and 62.9% | 34.2 | 34 | 27.2 | 1.15 | 3.56 | 4.59 | 12.3 |
| Cc1ncc([N+](=O)[O-])n1CC(O)CCl (stereo not given) [Ornidazole] | 96.6% and 100% | 94.7 | 102 | 104 | 91.9 | 105 | 103 | 106 |
| CC1=CCC(=C(C)C)C(=O)CC(C)=CCC1 [Germacrone] | 110% and 109% | 111 | 107 | 103 | 110 | 106 | 95.1 | 101 |
| Oc1ccc2ccccc2c1SSc1c(O)ccc2ccccc12 | 62.1% and 81.6% | 83.9 | 32.7 | 29.7 | 18.9 | 29.6 | 31.8 | 31.2 |
| COc1cc2ncnc(Nc3cccc(Cl)c3F)c2cc1OC(=O)N1CCN(C)C[C@H]1C | 84.8% and 93.4% | 101 | 104 | 106 | 77.9 | 87.3 | 89.8 | 75.7 |
| CC(=C(CCOC(=O)C(C)C)SSC(CCOC(=O)C(C)C)=C(C)N(C=O)Cc1cnc(C)nc1N)N(C=O)Cc1cnc(C)nc1N (stereo in doubt) [Sulbutiamine] | 99% and 93.5% | 93.6 | 84.7 | 95.4 | 84.2 | 90.8 | 84.7 | 93.6 |
| CC(C)(O)[C@H]1CC[C@@](C)(C2[C@@H](O)C[C@@]3(C)[C@@H]4C[C@H](O)C5C(C)(C)[C@@H](O)CCC56CC46CC[C@]23C)O1 (stereo not given in full) [Cycloastragenol] | 105% and 109% | 97.6 | 112 | 118 | 108 | 107 | 111 | 110 |
| COc1ccc(-c2cc(=O)c3c(OC)c(OC)c(OC)c(OC)c3o2)cc1OC [Nobiletin (Hexamethoxyflavone)] | 94.6% and 90.6% | 92.6 | 79.1 | 82.1 | 83.3 | 81.3 | 74.5 | 81.5 |
| Cc1cc([N+](=O)[O-])ccc1NS(=O)(=O)c1cc(Cl)ccc1Cl | 79.9% and 88% | 86.3 | 96.4 | 92.9 | 92.3 | 90.9 | 93.1 | 97.1 |
| CCCCC(=O)N(Cc1ccc(-c2ccccc2-c2nnn[nH]2)cc1)[C@H](C(=O)O)C(C)C [Valsartan (Diovan)] | 102% and 98.1% | 105 | 102 | 112 | 104 | 106 | 101 | 112 |
